Shown are actives, neighbours in structure and some others; about 7.3% of the full set was active somewhere.
KinaseGlo FLuc – blocks Kinase-Glo luciferase, a counter-screen artifact. actives 0.28% (n = 200,000). AID 1379. Kinase-Glo luciferase, ATP luminescence, 8 min. Potency, µM (doses to about 38.3 µM), for inactives: at the top dose activity change, negative = inhibition, actives largely listed as inhibitors; note: % is set by controls: 0 for no effect and ±100 for the full control effect; nearly all actives have a fitted effect of over 60% in size
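Compounds were added to a substrate mix at pH 7.2 (50 mM imidazole, 10 uM ATP, within the enzyme's linear range), followed by Kinase-Glo detection reagent; luminescence was measured after 8 minutes at ambient temperature.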
Rab9 prom act – activates the Rab9 promoter; actives 2.8% (n = 320,000); Potency, µM (highest dose often 9.22 µM), for the others: at the top dose activation, negative = inhibition, usual class: activators; Huh7 Rab9 promoter-luciferase reporter, luminescence, 24 h; note: % of control where 0% means no effect; nearly all actives have a fitted effect of over 60% in size
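Huh7 cells stably carrying a Rab9 promoter-luciferase reporter, 1500 cells per well in OP-MEM I with 10% FBS, treated with compound 24 hours at 37C. Luciferase activity read by luminescence after 10 minutes with Amplite reagent.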
NPC1 promoter act – activates the NPC1 promoter. Huh7 NPC1 promoter luciferase reporter, 24 h. Potency, µM (series often up to 9.22 µM), inactives show at the highest dose activation, usual class: activators. actives 2.4% (n = 320,000); note: % of control where 0% means no effect; nearly all actives have a fitted effect of over 60% in size
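Stably transfected Huh7 (NPC1 promoter→luciferase), 1500 cells/well in Opti-MEM + 10% FBS, 2 h settle, then compound 24 h at 37 °C. Luminescence after 10 min with Amplite reagent.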
SMN2 splice up – enhancers of SMN2 splice variant expression; HEK293 SMN2-luciferase splicing reporter, luminescence, 30-36 h; Potency, µM (series often up to 46.1 µM), for the others: top-dose activity change, positive = activation, usual class: activators; actives 2.8% (n = 210,000); AID 1458; note: % of control where 0% means no effect; nearly all actives have a fitted effect of over 55% in size
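HEK293 cells carry an SMN2 […]–luciferase reporter in which exon 7 inclusion puts luciferase in frame. Cells were plated 10-12 h before compound addition, then incubated 30-36 h at 37C. ONE-Glo luminescence was read; sodium butyrate at 4.5 mM final served as control.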
ELG1 genotox – genotoxicity induction in ELG1-luciferase HEK293T cells; actives 1.3% (n = 330,000); Potency, µM (series often up to 46 µM), without a hit: top-dose activity change, positive = activation, usual class: activators; HEK293T ELG1-luciferase reporter, luminescence, 16 h; note: % of control where 0% means no effect; nearly all actives have a fitted effect of over 60% in size
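Cells (2,000/well) expressing the ELG1-luciferase fusion are dosed by pin tool and kept 16 hr at 37 °C, 5% CO2. Signal comes from ONE-Glo luciferase reagent after 30 min at room temperature.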
FLuc counter – inhibits or activates purified firefly luciferase, miR-21 counter-screen; P08659; Potency, µM (highest dose often 57.5 µM), for inactives: top-dose activity change, negative = inhibition, most hits filed as inhibitors; purified FLuc, Km substrates, luminescence inhibition; actives 6.9% (n = 360,000);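 note: plate controls were vehicle for no effect and reference inhibitor for full effect; nearly all actives have a fitted effect of over 55% in size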
Target sequence (P08659 whole entry, looked up): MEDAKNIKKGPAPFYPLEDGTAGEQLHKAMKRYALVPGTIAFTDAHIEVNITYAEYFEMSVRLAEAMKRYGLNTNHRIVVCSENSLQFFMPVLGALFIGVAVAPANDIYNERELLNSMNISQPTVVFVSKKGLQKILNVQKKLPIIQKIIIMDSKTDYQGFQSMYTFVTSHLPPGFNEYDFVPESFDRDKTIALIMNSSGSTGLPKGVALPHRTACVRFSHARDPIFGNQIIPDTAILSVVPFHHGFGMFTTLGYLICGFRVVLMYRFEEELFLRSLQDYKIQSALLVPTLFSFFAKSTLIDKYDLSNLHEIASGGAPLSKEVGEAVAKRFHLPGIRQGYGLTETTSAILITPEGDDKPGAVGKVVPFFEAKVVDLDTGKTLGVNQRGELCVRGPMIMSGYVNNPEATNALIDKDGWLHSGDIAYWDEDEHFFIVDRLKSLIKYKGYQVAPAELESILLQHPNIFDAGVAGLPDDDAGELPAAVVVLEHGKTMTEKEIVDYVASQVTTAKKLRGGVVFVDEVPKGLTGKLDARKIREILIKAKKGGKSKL
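Purified P. pyralis luciferase (10nM final) with 10uM D-luciferin and 10uM ATP (Km levels) in 50mM Tris acetate pH 7.5, 10mM Mg acetate, 0.01% Tween-20, 0.05% BSA; qHTS 6-point titration, ~60 µM downward; luminescence read.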
An asterisk follows results filed as active; ? = inconclusive; . = no result shown; [ ] = remark or other dose. Calls come from the whole dose curve; as a rule, active = well fitted curve in the direction sought with a large enough effect; inconclusive = small, poorly fitted or top-dose-only effect, or another doubt; inactive = no such curve, though single readings can be large; an effect the other way counts as inactive or inconclusive. Potency is the fitted concentration of half-maximal effect.

SMILES	KinaseGlo FLuc	Rab9 prom act	NPC1 promoter act	SMN2 splice up	ELG1 genotox	FLuc counter
Cc1nc2ccn(Cc3ccco3)c(=O)c2cc1C(=O)NCc1ccc(F)cc1	.	.	.	.	.	-2%
CCC(=O)N[C@@H]1Cc2ccccc2[C@@H](c2ccccc2)C1	-3%	.	.	.	.	.
CC(=O)Nc1ccc2nc(-c3ccncc3)[nH]c2c1	-1%	0%	4%	8%	13%	-19%
CCCCCCOc1ccc(/C=C/C(=O)Nc2sc3c(c2C(=O)OC)CCC3)cc1OC	.	.	.	4%	.	-9%
CCOC(=O)c1sc(NC(=O)Nc2ccccc2Cl)cc1C	?	0.63µM*	0.71µM*	0.71µM*	?	0.43µM*
CCc1nn(CC(=O)N2CCN(c3cccc(C)c3C)CC2)c(=O)c2cc3sccc3n12	.	.	.	0%	.	-3%
CCc1ccc(OCC(=O)Nc2cc(-c3ccc(C)cc3)no2)cc1	.	.	.	17%	.	-1%
Cc1ccc(OCCCn2c(CO)nc3ccccc32)cc1	4%	?	18%	?	10%	-2%[2.3 µM]
CCOc1ccc(NC(=O)c2ccccc2OCC(=O)c2ccccc2)cc1	8%	?	23%	-12%	15%	2.1µM*
CC(=O)Nc1ccc(/C=C2/Sc3ccccc3C2=O)cc1	-3%	-8%	-1%	26%	?	0.76µM*
CC1CN(C(=O)CSc2nnc(NC(=O)NC(C)(C)C)s2)CC(C)O1 (stereo not given)	.	-4%	-1%	.	4%	24µM*
Cc1[nH]nc(N=CC2=C(O)CC(C)(C)CC2=O)c1-c1ccc(Cl)cc1	-2%	-2%	0%	-7%	-4%	17µM*
CCCn1ncc2c(Nc3ccc(C)c(C)c3)ncnc21	.	?	3.5µM*	.	?	24µM*
Cc1cc(C)nc(/N=C(\N)Nc2ccc(OCc3ccccc3)cc2)n1	2%	-31%	-17%	.	-4%	5%
CCOc1ccccc1CNC(=O)CCn1ccc2cc(S(=O)(=O)N3CCC(C)CC3)ccc21	.	.	.	.	.	-2%
Cc1ccc(-n2nnc3c(SCC(=O)NCC4CCCO4)ncnc32)cc1 (stereo not given)	-1%	-1%	8%	-5%	13%	5.4µM*
Cc1nc(Cl)cc(N/N=C/c2ccc(O)cc2)n1	.	6%	15%	.	?	21µM*
O=C1OCCC1Sc1nnc(-c2ccc(Cl)cc2Cl)o1 (stereo not given)	.	-4%	0%	.	-5%	1.3µM*
CS(=O)(=O)N1CCc2cc(NC(=O)c3ccc(Cl)cc3Cl)ccc21	2%	15%	5%	9%	0%	19µM*
Nc1ccc2nc(-c3cccs3)[nH]c2c1	-23%	2.5µM*	?	22µM*	?	11µM*
O=C(CSc1nc2c(c(=O)[nH]1)CCC2)Nc1ccccc1F	.	.	.	.	.	-2%
O=C(CNc1cccc(F)c1)N1CCc2ccccc2C1	.	4.5µM*	3.2µM*	.	?	13µM*
CCOC(=O)c1cc2ccc3ccccc3c2s1	-1%	?	?	?	?	5.4µM*
O=C1/C(=C/c2ccccc2[N+](=O)[O-])COc2ccccc21	-1%	-15%	-23%	-86%	-21%	17µM*
O=C(Nc1nc2n(n1)C(c1ccccc1)C=C(c1ccccc1)N2)c1ccccc1 (stereo not given)	.	.	.	8%	.	?
SMILES	KinaseGlo FLuc	Rab9 prom act	NPC1 promoter act	SMN2 splice up	ELG1 genotox	FLuc counter
NCC[C@H](N)C(=O)O	-6%[7.66 µM]	.	.	-6%[9.22 µM]	.	.
Cc1sc(NC(=O)c2ccco2)c(C(c2cccnc2)N2CCN(c3ccc(F)cc3)CC2)c1C (stereo not given)	1%	-9%	-14%	-68%	0.52µM*	0%
Cc1cc(C(=O)Cn2nnc3ccccc3c2=O)c(C)n1-c1c(C)n(C)n(-c2ccccc2)c1=O	3%	-7%	0%	6%	0%	1%
Cc1nc(SCC(=O)Nc2ccc3c(c2)OCO3)c(C#N)c2c1CCCC2	1%	20%	13%	-26%	?	1%
O=C1/C(=C/Nc2cccc([N+](=O)[O-])c2)CCc2ccccc21	-2%	2.5µM*	2.8µM*	11µM*	?	2.7µM*
Cc1cc(C)c2c(c1)NC(=O)C2(O)CC(=O)c1cccs1 (stereo not given)	-1%	.	.	2%	.	4%
Cc1ccc(C(=O)Oc2oc(-c3ccccc3)nc2C=Nc2ccc(N(C)C)cc2)cc1	1%	?	?	8.9µM*	?	13µM*
Cc1ccc(-n2ncc3c(N4CCN(C)CC4)ncnc32)cc1Cl	.	.	.	.	.	5.4µM*
CCc1ccc(C(=O)CSc2nc(-c3ccccc3)nc3c2CCCC3)cc1	.	.	.	11%	.	7%
Cc1ccc(C(=O)N/N=C\c2cccs2)cn1	-2%	18%	21%	3%	-4%	24µM*
O=C(Oc1ccc(-c2cnc3ccccc3n2)cc1)c1ccco1	?	?	?	?	16µM*	0.27µM*
Cc1cccc(NC(=O)C(=O)NCCCc2ccccc2)c1	-2%	?	?	10µM*	23%	?
CCc1ccc(NC(=O)CSc2nnc3[nH]c(=O)cc(-c4ccccc4)n23)cc1	.	.	.	.	.	1.5µM*
COc1cc(/C=C(/C(=O)c2cccs2)c2nc3ccccc3[nH]2)ccc1O	?	13%	1%	-27%	-5%	6.7µM*
COc1cccc(C(=O)NCc2ccc3c(c2)OCO3)c1OC	.	0%	-2%	.	3%	-2%
CCOc1ccc(CN2CCN(S(=O)(=O)c3ccc(Cl)cc3)CC2)cc1	.	.	.	-25%	.	-6%
CC(=O)N/C(=C\c1ccccc1)C(=O)OCC(=O)Nc1cc(S(=O)(=O)N(C)C)ccc1C	.	2%	0%	.	-1%	3%
Oc1ccccc1/C=N/Nc1ncc(Br)cn1	-5%	25%	-3%	-73%	16µM*	?
